In ChEMBL document CHEMBL3988442, “University of Dundee, Small-Polar-MMV Screening Library” (2021) one finds Percent Effect data, which are given here for 40 molecules.

In this assay the target is Shiga toxin 2 (Escherichia coli O157:H7) (UniProt P09385+P09386). Description: E. coli 0.157:H7 Shiga Toxin SOP - stx2 screening assay. The assay is classed as functional. To be noted: 30 µM. Also noted: scale not given: direction of the effect not stated beside the values.
For `Cn1c(Cn2ccnc2)nnc1C1CCN(Cc2cccnc2N)CC1`, the Percent Effect was -12.5%.

On to `COc1ccc(C2(NC(=O)CCn3cncn3)CCCCC2)cc1`, for which the Percent Effect was 1.34%.

With `CN(CCO)C[C@@H]1CN(C(=O)c2c(F)cccc2Cl)C[C@@H]1CO`, the Percent Effect is -49%.

For `COc1ccc(CN2C[C@@H](OCc3csc(C)n3)[C@H]3COC[C@H]32)cc1`, the Percent Effect is -12.3%.

For the molecule `CC(C)c1ncc(CN2CCCC(CO)C2)cn1` (stereo not given), the Percent Effect came to 5.71%.

Turning to `CCc1noc(C)c1C(=O)N1CCCC1c1c(C)nn(C)c1OC` (stereo not given), the Percent Effect came to 5.57%.

For `Cc1ccc(NC(=O)C2CSCN2C(=O)c2cnn(C)c2)c(C)c1` (stereo not given), the Percent Effect was -0.207%.

Take `O=C(c1ccc2c(c1)OCO2)N1CCN(c2cnccn2)CC1`: the Percent Effect was -14.6%.

For `Cc1nc(CN2CCCC2c2ccsc2)nc2ccccc12` (stereo not given), the Percent Effect is -26.3%.

For `Cc1[nH]ncc1C(=O)N1CCCC(n2cncn2)C1` (stereo not given), the Percent Effect was determined as 22.7%.

`c1coc(-c2nnc(CN3CCOC(Cn4cccn4)C3)o2)c1` (stereo not given): the Percent Effect was 3.23%.

Regarding `CNc1nc(CNC(=O)Nc2ccccc2-c2noc(C)n2)cs1`, the Percent Effect was found to be 13.1%.

For `Cc1ccccc1CSc1nc(N)cc(N2C[C@H](O)[C@@H](N(C)C)C2)n1`, the Percent Effect turned out to be 14.8%.

As to `CCc1nnc2n1CC(CNCc1ccncc1)CC2` (stereo not given), the Percent Effect was -13.5%.

Turning to `O=C(O)c1cc2c(nc1O)CC(c1cccc(Cl)c1)CC2=O` (stereo not given), the Percent Effect was -22.1%.

For the molecule `Cc1nnc(CN2CCN(CC(O)c3cccc(F)c3)CC2)n1C` (stereo not given), the Percent Effect was found to be 18.7%.

With `CC(=O)N1CCCn2nc(CNS(=O)(=O)c3cc(C)cs3)cc2C1`, the Percent Effect was determined as 5.82%.

For `Cc1nccn1CC1CCCN1S(=O)(=O)Cc1ccccc1F` (stereo not given), the Percent Effect was -2.92%.

On to `COc1cc(CNCc2ccnc(N3CCOCC3)c2)cc(Cl)c1OC`, for which the Percent Effect amounted to 24.1%.

On to `Cc1nc(O)c2nnn(C[C@H]3CCCN3C(=O)CCC3CCCC3)c2n1`, for which the Percent Effect turned out to be 13%.

For the molecule `Cc1ccc(NC(=O)N2CCN(Cc3noc(C4CC4)n3)CC2)cc1`, the Percent Effect was -9.31%.

For the molecule `N#CCCN(C(=O)CN1CCCC1Cc1ccccc1)c1ccccc1` (stereo not given), the Percent Effect came out at 27.4%.

Turning to `O=C(c1cc(=O)[nH]c(=O)[nH]1)N1CCCCC1c1nc2cc(F)ccc2[nH]1` (stereo not given), the Percent Effect was determined as 9.59%.

In the case of `CCn1nc2c(cc1=O)CN(Cc1nc3ccccc3c(=O)[nH]1)CC2`, the Percent Effect was 1.48%.

As for `NCc1cnn(-c2ccccc2C(=O)NCCCn2ccnc2)c1`, the Percent Effect worked out at 10.4%.

As to `CCN1CC2(CC1=O)CN(Cc1ccco1)CCN(C(=O)N(C)C)C2` (stereo not given), the Percent Effect is -10.3%.

As to `COc1cc(C)c(S(=O)(=O)NCc2cccnc2N(C)C)c(C)c1`, the Percent Effect was -18.1%.

Consider `CCC1=N[C@@]2(CC[C@@H]3CN(C(=O)NCc4ccccc4)C[C@@H]32)C(=O)N1`, for which the Percent Effect worked out at 5.39%.

On to `CC1CCN(CCNC(=O)c2ccccc2N2CCOCC2)CC1`, for which the Percent Effect was -16.9%.

Consider `COCCN1CCN(Cc2noc(C3CC3)n2)CC1C` (stereo not given), for which the Percent Effect was -12.1%.

As to `CC1c2ncc(CN3CCN(C)CC3)n2CCN1Cc1cccnc1` (stereo not given), the Percent Effect was -23.1%.

On to `Cc1nnc(CCNC2CCN(c3ncnc4c(C)csc34)CC2)s1`, for which the Percent Effect was -65.7%.

Regarding `CN(C)C(=O)N1Cc2nnn(C)c2C(COCC2CC2)C1` (stereo not given), the Percent Effect is -35.2%.

As to `COCCN1CCN(C(=O)c2cc(C(C)C)on2)[C@H]2CS(=O)(=O)C[C@H]21`, the Percent Effect was -5.69%.

Turning to `O=C1CCc2cc(-c3csc(CCN4CCCC4=O)n3)ccc2N1`, the Percent Effect is -10.4%.

Turning to `O=C(Cn1nc(-c2ccc(F)cc2)oc1=O)NCc1ccc(F)cc1`, the Percent Effect was found to be 32.8%.

`CCn1ncc2c1C(COCC1CC1)CN(C(=O)c1cccs1)C2` (stereo not given): the Percent Effect was found to be 33.1%.

Consider `Cc1ccc(N2CC3(CCN(c4nccs4)C3)C2)nn1`, for which the Percent Effect was -64.2%.

With `COCCC(=O)N1CCC2(COCc3cnc(N4CCOCC4)nc32)C1` (stereo not given), the Percent Effect came out at 9.32%.

Regarding `Cc1cc(NC(=O)NCCc2cccs2)n(C)n1`, the Percent Effect is -38.4%.
